Assay results reported in PubChem BioAssay (NCI).
The panel holds about 83,000 compounds, 20% with a hit somewhere; the sample as a whole holds those more often.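 Negative percent growth values reflect cell death: -40 means 40% of the cells present at the start died, and -100 means all died.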 Values without a mark were called inactive. The source made the active and inactive calls.

Each compound was assayed on HS 578T breast (assay: NCI-60 one-dose screen, 48 h (100 = growth as untreated, 0 = no growth, -100 = all killed)). Conditions: 10 µM.
Procedure: Growth inhibition of the HS 578T human tumor cell line is measured as a screen for anti-cancer activity. Cells are grown in 96 well plates and exposed to the test compound for 48 hours. Compounds are tested at a single concentration, which is 10^-5 M for most compounds. The reported endpoint is percent growth (GI% or GIPRCNT), where numbers from 0 - 100% represent growth inhibition, and numbers from -100% - 0 represent cell death. For example, a value of 40 represents 60% growth inhibition. A value of 0 means no net growth occurred over the course of the experiment. A value of -40 indicates 40% of cells at the beginning of the experiment died by the end of the experiment. A value of -100 means all cells are dead at the end of the experiment.
NCI-60 Human Tumor Cell Lines Screen was performed using the standard one-dose NCI protocol, which is described in more detail at https://dtp.cancer.gov/discovery_development/nci-60/default.htm.
Compounds with GIPRCNT values below 10 were considered active. Activity score was based on GIPRCNT using the following formula: […]
Score is 0 for GIPRCNT values of 100 or above, 50 for GIPRCNT values of 0, and 100 for GIPRCNT values of -100.

Structure (SMILES)	growth
O=C(CN1CCNCC1)N1CCOCC1	102%
O=C(O)COCC(=O)O	117%
CCN(CC)CCNc1ccc(CO)c2sc3ccccc3c(=O)c12	64.8%
Cc1ccc(C(=O)c2ccccc2)c(C)c1	113%
CC(=O)Nc1cccc(Cl)c1C	92.9%
NC(N)=Nc1cc2ccccc2c2ccccc12	96.4%
O=C(O)CCC(NC(=O)OCc1ccccc1)C(=O)O (stereo not given)	107%
Cc1ccc(C)n1-c1ccsc1C(=O)NNC(=O)CCl	92.7%
CC(=O)OCC1CCCO1 (stereo not given)	94.2%
COC(=O)c1[nH]c(=O)c(C#N)c(C(=O)OC)c1C(=O)c1ccccc1	84.4%
Cc1ccc(Cl)cc1N1C(=O)CC(Sc2ccccc2N)C1=O (stereo not given)	103%
Cc1ccccc1C1N=C2Oc3ccccc3C=C2C(=O)N1 (stereo not given)	32.8%
CC12CC3CC1C(C(=O)O2)C3C(=O)O (stereo not given)	108%
Cc1cc(=O)n(-c2ccc(F)cc2)[nH]1	102%
CN(c1ccccc1)c1ncnc2c1ncn2C	103%
O=C(O)/C=C/C(=O)NCc1ccccc1	113%
CCOC(=O)/C(C#N)=C/c1cccc(C)c1	107%
O=[N+]([O-])c1ccccc1N=Nc1ccc(O)cc1O	131%
O=C(CCl)Nc1ccc2c(c1)C(=O)c1ccc(NC(=O)CCl)cc1C2=O	6.19% (active)
COc1ccc(C(O)c2ccccc2)cc1 (stereo not given)	108%

Structure (SMILES)	growth
O=c1[nH]c(O)c(/C=C2/C=Nc3ccccc32)[nH]1	95.1%
Cc1c(O)cnc2nn(-c3ccccc3)c(=N)n12	127%
Cc1nc2c(ccc3ccccc32)s1	106%
COc1nc(N)nc2c1ncn2C1OC(CO)CC1O (stereo not given)	117%
CC(C)OC(=O)c1cc(NC(=S)OC(C)C)ccc1Cl	-29% (active)
CC(=O)Nc1c(C)cc(C)cc1C	111%
O=[N+]([O-])c1ccc(N=Nc2ccc(O)c3ccccc23)cc1	1.22% (active)
CC(=O)Cc1cc(-c2cc(CC(C)=O)[nH]n2)n[nH]1	93.2%
NC(=S)N/N=C/c1ccc(N)cc1	106%
NNc1ccccc1C(=O)O	108%
Cc1cc2ccccc2c(O)c1C#N	108%
O=C1OC(=O)C2C1C1(Cl)C(Cl)=C(Cl)C2(Cl)C2C(=O)OC(=O)C21 (stereo not given)	113%
C[N+](C)(C)C(=O)c1ccccc1	118%
CCCOC(=O)C(O)c1ccccc1 (stereo not given)	104%
O=[N+]([O-])c1ccccc1S(=O)c1ccccc1[N+](=O)[O-]	106%
N#CSc1cc(S(N)(=O)=O)ccc1N	115%
N#CC(=Nc1cccc(F)c1)C1=C(O)c2ccccc2C1=O	99.7%
O=[N+]([O-])c1ccc(/C=C/C=C/c2ccccc2)c(Cl)c1	87.7%
CC(=O)c1cc2c(cc1F)C(C)(C)CCC2(C)C	99%
Sc1ccc(Nc2c3ccccc3nc3ccccc23)cc1	112%
